Results reported in PubChem BioAssay (EPA / NIEHS).
Records with an inconclusive call do not appear. Activity calls are given as the source filed them. How the source made its calls: active means hit-call score of the fitted dose curve at least 0.9, where 1 is the maximum; inconclusive means response in the unintended direction; inactive means score below 0.9.

Each molecule was assayed against human RAR-related Orphan Receptor gamma (RORg), RORC (gene 6097) (UniProt P51449) (assay: ATG_RORg_TRANS: Attagene TRANS-FACTORIAL HepG2 Assay for human RAR-related Orphan Receptor gamma (RORg) (AID 2283011)).
Protocol: ATG_TRANS is a cell-based, multiplexed-readout assay that uses HepG2, a human liver cell line, with measurements taken at 24 hours after chemical dosing in a 24-well plate.ATG_RORg_TRANS is one of 30 assay component(s) measured or calculated from the ATG_TRANS assay. It is designed to make measurements of mRNA induction, a form of inducible reporter, as detected with fluorescence intensity signals by Reverse transcription polymerase chain reaction (RT-PCR) and Capillary electrophoresis technology.Data from the assay component ATG_RORg_TRANS was analyzed into 1 assay endpoint. This assay endpoint, ATG_RORg_TRANS, was analyzed in the positive analysis fitting direction relative to DMSO as the negative control and baseline of activity. Using a type of inducible reporter, measures of mRNA for gain-of-signal activity can be used to understand the reporter gene at the transcription factor-level as they relate to the gene RORC. Furthermore, this assay endpoint can be referred to as a primary readout, because this assay has produced multiple assay endpoints where this one serves a reporter gene function. To generalize the intended target to other relatable targets, this assay endpoint is annotated to the nuclear receptor intended target family, where the subfamily is orphan.
Human liver HepG2 cells are transiently transfected with multiple reporter transcription units (MRTUs) in 6-well plates using FuGene 6 reagent (Roche; 3 ml FuGene/1 mg DNA). The MRTU constructs are regulated by a cis-regulating element (promoter). […] A major difference between the CIS and TRANS system is that in CIS activities of endogenous TFs are measured, whereas the TRANS assay evaluates changes in activities of exogenous, chimeric NR-Gal4 proteins. […] At the end of 24 hour incubation, total RNA was isolated using TriZol reagent (Invitrogen). The isolated RNA is then reverse-transcribed using oligo(dT) primer and Mo-MLV reverse transcriptase (Invitrogen) with DNAse I (Ambion) treatment for 30 min. The one-tenth of the produced cDNA was amplified by PCR using Taq DNA polymerase (Invitrogen) and two reporter sequence-specific primers. The PCR products were fluorescently labeled by primer extension with 6-arboxyfluorescein (6-FAM) 5'-labeled reporter sequence-specific primer (2 min at 95 C, 20 s at 68 C and 10 min at 72 C) and these products were digested with 5U of HpaI (New England Biolabs) for 2h at 37 C. The fragments were purified using Qiaquick PCR columns (Qiagen), analyzed on an ABI 3130xL genetic analyzer (Applied Biosystems) with peak positions identified by using a set of X-rhodamine (ROX)-labeled MapMarker1000 molecular weight standards (BioVentures). The raw capillary electrophoresis data was processed using Attagraph software (Attagene).

Sequence of human RAR-related Orphan Receptor gamma (RORg), RORC (gene 6097) (P51449 whole entry, looked up): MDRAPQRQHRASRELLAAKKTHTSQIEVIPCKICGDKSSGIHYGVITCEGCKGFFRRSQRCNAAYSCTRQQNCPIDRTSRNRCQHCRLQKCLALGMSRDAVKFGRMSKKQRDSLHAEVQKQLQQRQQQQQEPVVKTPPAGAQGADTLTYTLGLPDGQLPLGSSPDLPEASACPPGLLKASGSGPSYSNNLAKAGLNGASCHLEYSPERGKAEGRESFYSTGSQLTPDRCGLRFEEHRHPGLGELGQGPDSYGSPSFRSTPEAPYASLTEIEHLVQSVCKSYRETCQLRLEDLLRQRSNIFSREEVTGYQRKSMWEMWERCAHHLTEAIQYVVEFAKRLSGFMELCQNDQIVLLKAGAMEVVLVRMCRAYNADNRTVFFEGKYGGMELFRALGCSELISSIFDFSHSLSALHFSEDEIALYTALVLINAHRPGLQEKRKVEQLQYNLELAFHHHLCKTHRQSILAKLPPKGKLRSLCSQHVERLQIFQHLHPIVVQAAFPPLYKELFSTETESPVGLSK

outcome, inactive:
CC(C)(C)NC(=O)[C@@H]1CN(Cc2cccnc2)CCN1C[C@@H](O)C[C@@H](Cc1ccccc1)C(=O)N[C@H]1c2ccccc2C[C@H]1O
CCC(C)NC(N)=O (stereo not given)
COC(OC)C(C)c1ccccc1 (stereo not given)
CC(=O)CCc1ccccc1
Clc1ccccn1
CCC(C)(CCC(C)C)C(=O)O (stereo not given)
CC/C=C\CCCCCO
CC1(C)S[C@@H]2[C@H](NC(=O)[C@H](N)c3ccccc3)C(=O)N2[C@H]1C(=O)O
COc1cccc(OC)c1C(=O)O
CCC(=O)OCc1ccc(OC)cc1
COC(=O)c1ccccc1
CCCC(=O)OC/C=C(\C)CCC=C(C)C
CC=CC(=O)O
C/C=C(\C)C(=O)OCC/C=C\CC
CC(C)=CCOC(=O)c1ccccc1
CC/C=C\CC/C=C/C(OCC)OCC
CC(=O)OC(C)(C)Cc1ccccc1
CC(C)CC(=O)CC(C)C
OCCOCCOCCOCCOCCO
CC/C=C\CCO
OCCc1ccccn1
CCCCCCCCCC/C=C/C1CC(=O)OC1=O (stereo not given)
Cc1cc2nc3c(=O)[nH]c(=O)nc-3n(C[C@H](O)[C@H](O)[C@H](O)CO)c2cc1C
CC/C=C/CCO
[O-][n+]1ccc(Cl)cc1
Cc1cc(-n2nc3ccc(Cl)cc3n2)c(O)c(C(C)(C)C)c1
O=C(Oc1ccccc1)c1ccccc1
NC(=O)c1ccc(N)cc1
CC(C)CC(=O)CC(C)CC(C)C (stereo not given)
CO[Si](CCCNCCN)(OC)OC
Brc1ccc(Oc2ccc(Br)cc2)cc1
CN(C)N=Nc1ccccc1
CCOC(=O)c1ccccc1
COc1ccccc1OCC(O)CO (stereo not given)
O=[N+]([O-])c1ccc2nc[nH]c2c1
O=C(CC(C(=O)OC1CCCCC1)S(=O)(=O)O)OC1CCCCC1 (stereo not given)
NCc1ccccc1
O=C(O)c1cc(Cl)cc(Cl)c1O
C=C1CC[C@H]2C[C@@H]1C2(C)C
CCOC(=O)CC(=O)OCC
